Read-outs that look alike come from different tables or passages of the source. Hit rate of the full screen: of about 13,000 compounds, about 3,200 (25%) showed an effect of 50% or more. This is one part of the list.
System: P. falciparum stage V gametocytes
Parameters: BacTiter-Glo ATP luminescence viability of purified stage V gametocytes in 384-well plates, per cent inhibition versus DMSO
Details: 48 h, 5 µM, inhibitor

Compound | % Inhibition [%] | % Inhibition (% Inhibition) [%]
COc1ccc(C(=O)Nc2ccc(Nc3nc(C)cc(N(C)C)n3)cc2)c(OC)c1 [TCMDC-124727] | 63.21 | –
CC(C)CC1c2[nH]c3ccccc3c2CCN1C(=O)CCc1ccccc1 (stereo not drawn) [TCMDC-123996] | -45.79 | –
CCN1C(=O)N(CCC(C)C)C2(CCN(Cc3ccc(OC)cc3O)CC2)C1=O [TCMDC-124587] | 63.13 | –
Cc1cc2c(cc1C(F)(F)F)N(C(=O)Nc1cc(OCCN(C)C)cc(C(F)(F)F)c1)CC2 [TCMDC-139873] | 27.41 | –
CC(C)NCc1cccc(-c2ccc(NS(=O)(=O)c3cccc4cccnc34)cc2)c1 [TCMDC-136480] | 43.51 | –
CCCCNc1ccc(C(=O)NC2CCN(C[C@H](O)c3ccnc4ccc(OC)cc34)CC2)cc1 [TCMDC-141038] | -7.518 | –
Nc1cc(-c2cc3c(OCc4ccccc4)cccc3[nH]2)ccn1 [TCMDC-134290] | -55.8 | –
O=C(Nc1cccc(CN2CCCN(Cc3ccc(O)cc3)CC2)c1)c1ccc(Cl)c(Cl)c1 [TCMDC-141834] | -18.14 | –
Clc1ccc(CNC2CCN(CC3CCCCC3)CC2)cc1 [TCMDC-141658] | -44.47 | –
O=C(Nc1ccc2ccccc2c1)c1ccc(CN2CCC(Cc3ccccc3)CC2)cc1 [TCMDC-123818] | 92.78 | –
Cc1ccc(CCC(C)NCC(O)c2cccc(Cl)c2)cc1 (stereo not drawn) [TCMDC-131436] | 13.72 | –
COc1cc(SC)ccc1C(=O)N1CC(C)CC(C)C1 (stereo not drawn) [TCMDC-123656] | 27.35 | –
N#Cc1ccc(NC2(C(=O)N3CCN(c4cccc(Cl)c4)CC3)CC2)c2ccccc12 [TCMDC-136618] | -25.2 | –
O=C(Nc1cccc(-c2cccc(-c3nc4ccccc4[nH]3)c2)c1)Nc1ccc(Cl)c(Cl)c1 [TCMDC-133276] | -27.25 | –
COc1ccc(CCON2C(N)=NC(N)=NC2(C)C)cc1OC [TCMDC-131738] | -1.929 | –
CCCc1ccc(S(=O)(=O)NC2CCN(c3ccnc(Nc4ccc(OC)cc4)n3)C2)cc1 (stereo not drawn) [TCMDC-133613] | 30.72 | –
Cc1cccc(NC(=O)N(Cc2cc3cc(C)cc(C)c3[nH]c2=O)C2CC2)c1 [TCMDC-123651] | 4.214 | –
CC(=O)c1cccc(NC(=O)NC2CCN(CCCCCNC(=O)/C=C/c3ccc(Cl)c(Cl)c3)CC2)c1 [TCMDC-135716] | -43.54 | –
O=C(NCc1ccccc1)c1nn(CCCN2CCC(N3CCCC3)CC2)cc1-c1ccc(Cl)c(Cl)c1 [TCMDC-141728] | 73.12 | –
O=C(NCCc1ccccc1)N(Cc1ccccc1-c1cccc(CNCCc2ccccc2)c1)C1CCN(Cc2ccccc2)CC1 [TCMDC-140610] | 46.01 | –
CC(C)(C)CCN1CCC(NC(=O)c2ccc(-c3cccc(C(F)(F)F)c3)s2)CC1 [TCMDC-134322] | -68.21 | –
CC1CCCC(NCc2c(O)ccc3ccccc23)C1 (stereo not drawn) [TCMDC-137601] | 28.2 | –
O=C(Nc1cccnc1)c1cc(-c2cc(Cl)ccc2O)n[nH]1 [TCMDC-125322] | -15.69 | –
COc1ccc(C(=O)N2CCc3cc4nccc(N5CCN6CCC[C@H]6C5)c4cc32)cc1 [TCMDC-140035] | 84.78 | –
Cc1cccc2[nH]c(-c3ccc(-c4cccc(NC(=O)NCc5ccc(F)cc5)c4)cc3)nc12 [TCMDC-133303] | -66.9 | –

Compound | % Inhibition [%] | % Inhibition (% Inhibition) [%]
O=C(Nc1ccc(Cl)cc1C(=O)Nc1ccncc1)c1ccc(Cl)cc1Cl [TCMDC-125853] | 59.79 | –
CC(C)CNCc1cccc(-c2ccc(CN(C(=O)Nc3ccccc3)C3CCN(Cc4ccccc4)CC3)cc2)c1 [TCMDC-140597] | 96.79 | –
O=C(NCC1CC1)C1CCN(C(c2ccccc2)c2ccc(Cl)c(Cl)c2)CC1 (stereo not drawn) [TCMDC-135515] | 70.5 | –
O=C(NCC(c1ccc(C(F)(F)F)cc1)N1CCCC1)c1cc(-c2ccncc2)c(-c2cccc(O)c2)o1 (stereo not drawn) [TCMDC-135665] | 33.87 | –
Nc1nc(N)c2c(ccc3c2ccn3CCCC2CCCNC2)n1 (stereo not drawn) [TCMDC-138618] | 26.76 | –
O=C(c1ccc(Cl)cc1)C1CCCN(C2CCN(CCc3ccccc3)CC2)C1 (stereo not drawn) [TCMDC-124655] | -36.02 | –
O=C(NCCCCN1CCN(c2ccc3c(c2)CCC3)CC1)c1ccc(NC(=O)c2ccc(Cl)cc2)cc1 [TCMDC-138512] | -2.19 | –
O=C(Nc1ccccc1)Nc1cccc(-c2nn3c(OCC4CCCCN4)cccc3c2-c2ccncc2)c1 (stereo not drawn) [TCMDC-135465] | 63.4 | –
O=C(NCCNc1ccnc(Nc2ccc(F)cc2)n1)Nc1ccc2c(c1)OCO2 [TCMDC-133641] | -26.39 | –
Cc1cc(N[C@@H](Cc2ccccc2)C(=O)Nc2ccccc2)nc(NCCc2ccccn2)n1 [TCMDC-134749] | 53.15 | –
CC1(C)N=C(N)N=C(N)N1OCCCOc1ccc([N+](=O)[O-])cc1 [TCMDC-131610] | 2.796 | –
C=CCn1c(C)cc(C(=O)COc2ccc(S(=O)(=O)N3CCOCC3)cc2[N+](=O)[O-])c1C [TCMDC-124326] | 33.1 | –
Cn1cnc2c(SCc3ccccc3OCc3ccccc3)ncnc21 [TCMDC-136495] | -28.48 | –
COc1cccc2c1CCN(CCN1CCC(NC(=O)c3ccc(-c4cccc(Cl)c4Cl)cc3)CC1)C2 [TCMDC-135476] | 76.97 | –
Cc1cc(CN2CC[C@H](NC(=O)c3ccc(Cl)c(Cl)c3)C2)ccc1OCCCN(C)C [TCMDC-140278] | 26.92 | –
CN(C)CCOc1cc(NC(=O)Nc2ccc3c(c2)CCCC3=O)ccc1I [TCMDC-139187] | -8.397 | –
COc1ccc2cc(C(=O)Nc3ccc4c(c3)CCN(C3CCC3)CC4)ccc2c1 [TCMDC-136082] | -6.595 | –
Oc1ccccc1CNCC12CC3CC(CC(C3)C1)C2 [TCMDC-125554] | -22.39 | –
COc1ccc(CNCc2ccc(-c3ccc(-c4nc5cc(F)ccc5[nH]4)cc3)cc2)cc1.O=C(O)C(F)(F)F [TCMDC-132725] | -52.38 | –
COc1ccc(-c2nc(NC(=O)Cc3cccc(OC)c3)sc2C)cc1 [TCMDC-124331] | 95.1 | –
CC(CN1CCN(C)CC1)C(=O)Nc1ccc(-c2ccc(-c3nc4ccc(F)cc4[nH]3)cc2)cc1 (stereo not drawn) [TCMDC-136777] | 4.283 | –
O=C(NC1CCCCCC1)[C@@H]1CCCN1C(=O)c1ccc(O)c(-c2ccc(Cl)c(Cl)c2)c1 [TCMDC-140843] | 28.6 | –
CCn1c(SCc2ccccc2)nc2c1c(=O)[nH]c(=O)n2C [TCMDC-125734] | -6.834 | –
O=c1cc(NCCCNCc2sc(Br)nc2Br)[nH]c2ccccc12 [TCMDC-140422] | -16.17 | –
CC(CN1CCN(C)CC1)C(=O)Nc1cccc(-c2ccc(-c3nc4ccc(C(F)(F)F)cc4[nH]3)cc2)c1 (stereo not drawn) [TCMDC-137152] | 80.48 | –

Compound | % Inhibition [%] | % Inhibition (% Inhibition) [%]
CC(=O)N(C)c1cccc(C(=O)Nc2cccc(-c3cccc(-c4nc5c(C)cccc5[nH]4)c3)c2)c1 [TCMDC-137071] | 44.44 | –
Oc1cccc(-c2nc3cc(C4=NC5CCCCC5N4)ccc3[nH]2)c1 (stereo not drawn) [TCMDC-137219] | – | -17.08
Cc1cccc2[nH]c(-c3ccc(-c4cccc(NC(=O)Nc5ccc(F)c(F)c5F)c4)cc3)nc12 [TCMDC-133234] | -5.873 | –
O=S(=O)(NCCN1CCCC1)c1ccc(-c2ccc(CNCc3ccccc3)cc2)cc1 [TCMDC-132228] | 101.6 | –
CN1CCN(CC2(Nc3nccc(NCc4ccc(Cl)cc4Cl)n3)CCCCC2)CC1 [TCMDC-135114] | 73.23 | –
COc1c(Br)cc(Br)cc1-c1ccc(CN2C3CCCC2CCC3)[nH]1 [TCMDC-138965] | -8.76 | –
Cc1nc2ccc(NC(=O)c3cc(S(=O)(=O)N(C)C)ccc3Cl)cc2s1 [TCMDC-124375] | 38.91 | –
O=C(NCc1ccccc1)c1ccc(C(=O)NCC2CNCCO2)cc1 (stereo not drawn) [TCMDC-136507] | 8.876 | –
CCc1c(C)c2ccc3c(c2oc1=O)CN(CCc1ccc(F)cc1)CO3 [TCMDC-125082] | 34.69 | –
COc1ccc(Nc2nc(NCc3ccco3)c3ccccc3n2)cc1.Cl [TCMDC-124562] | 32.58 | –
O=c1c2ccccc2[nH]c2cc(Cl)ccc12 [TCMDC-123989] | -7.86 | –
COc1ccc2nccc(N(C)CC3(O)CCN(CCc4ccc5c(c4)NC(=O)CS5)CC3)c2n1 [TCMDC-141472] | 49.29 | –
COc1ccc(O)c(C(=O)c2cc(C#N)c(=O)n(-c3ccc(Oc4ccccc4)cc3)c2)c1 [TCMDC-123628] | -33.17 | –
O=C(NC1CCN(Cc2ccccc2)CC1)c1cc(C(=O)NC2CCN(Cc3ccccc3)CC2)cc(C(=O)NC2CCN(Cc3ccccc3)CC2)c1 [TCMDC-124568] | 67.11 | –
N#Cc1ccc(-c2ccc(C(=O)NCCCCN3CCC(c4ccc5c(c4OCc4ccccn4)CCCC5)CC3)cc2)cc1 [TCMDC-138737] | 66.39 | –
Oc1cc(Nc2ccnc3cc(I)ccc23)ccc1F [TCMDC-138379] | -46.78 | –
Oc1ccc2[nH]c(-c3cccc(F)c3)nc2c1CN1CCCC1 [TCMDC-136531] | -40.99 | –
CC(C)c1ccc(NC(=O)c2ccc(C(=O)NCC3CCN(CC4CCCCC4)CC3)cc2)cc1 [TCMDC-136753] | 4 | –
Cc1ccc(CN2CCCN(Cc3cccc(NC(=O)c4cc5ccccc5s4)c3)CC2)cc1C [TCMDC-141879] | 80.31 | –
Cc1cc(=O)c(-c2ccc(OCCSc3ccc(C(F)(F)F)cn3)cc2)c(C)[nH]1 [TCMDC-135289] | 67.89 | –
COc1ccc2nccc(N3C[C@H]4C[C@@H]3CN4CCNCc3ccc4c(n3)NC(=O)CS4)c2n1 [TCMDC-134685] | 4.783 | –
CN(C)CCN(C)Cc1ccc(-c2ccc(NC(=O)c3ccc(Cl)cc3)cc2)cc1 [TCMDC-132587] | -35.6 | –
NC(N)=NCC=C(c1ccccc1)c1ccccc1 [TCMDC-137566] | 51.32 | –
CCNc1cc(C(=O)N[C@@H](Cc2ccccc2)[C@H](O)CNC(C)(C)CCCC(C)C)cc(N2CCCCS2(=O)=O)c1 [TCMDC-135211] | 24.29 | –
N#Cc1ccc2c(c1)CCN(CCCn1c(-c3ccc4ccccc4c3)nc3ccncc31)CC2 [TCMDC-135551] | 19.09 | –

From paper PMC4552634, “A New Set of Chemical Starting Points with Plasmodium falciparum Transmission-Blocking Potential for Antimalarial Drug Discovery” (PLoS ONE, 2015)
